The labels stand for the following.
B1: UUGGUCC (DNA:RNA)
RNA: GGGAGACCGGAAUUCAGAUUGUCCUUGGUCCUUAAAUCCCGUCGUAGCCACCA
DNA 1: CAATCTGAATTCCGGTCTCCC
DNA 2: TGGTGGCTACGACGGGATT
B2: GUGGUCC (DNA:RNA)
RNA: B1 RNA with U25G
DNA 1: CAATCTGAATTCCGGTCTCCC
DNA 2: TGGTGGCTACGACGGGATT
B3: GUCGGCC (DNA:RNA)
RNA: B1 RNA with U25G, G27C, U29G
DNA 1: CAATCTGAATTCCGGTCTCCC
DNA 2: TGGTGGCTACGACGGGATT
B4: UCCUUGG (DNA:RNA)
RNA: B1 RNA with U26C, G27C, G28U, C30G, C31G
DNA 1: CAATCTGAATTCCGGTCTCCC
DNA 2: TGGTGGCTACGACGGGATT
B5: UUGUCCG (DNA:RNA)
RNA: B1 RNA with G28U, U29C, C31G
DNA 1: CAATCTGAATTCCGGTCTCCC
DNA 2: TGGTGGCTACGACGGGATT
B6: UUGGUCG (DNA:RNA)
RNA: B1 RNA with C31G
DNA 1: CAATCTGAATTCCGGTCTCCC
DNA 2: TGGTGGCTACGACGGGATT
B7: UUGUUCG (DNA:RNA)
RNA: B1 RNA with G28U, C31G
DNA 1: CAATCTGAATTCCGGTCTCCC
DNA 2: TGGTGGCTACGACGGGATT
B8: UUGGUUG (DNA:RNA)
RNA: B1 RNA with C30U, C31G
DNA 1: CAATCTGAATTCCGGTCTCCC
DNA 2: TGGTGGCTACGACGGGATT
B9: UUGUUGG (DNA:RNA)
RNA: B1 RNA with G28U, C30G, C31G
DNA 1: CAATCTGAATTCCGGTCTCCC
DNA 2: TGGTGGCTACGACGGGATT
B10: GGCCUUG (DNA:RNA)
RNA: B1 RNA with U25G, U26G, G27C, G28C, C30U, C31G
DNA 1: CAATCTGAATTCCGGTCTCCC
DNA 2: TGGTGGCTACGACGGGATT
B11: GGCGGCC (DNA:RNA)
RNA: B1 RNA with U25G, U26G, G27C, U29G
DNA 1: CAATCTGAATTCCGGTCTCCC
DNA 2: TGGTGGCTACGACGGGATT
B12: GUCCUUG (DNA:RNA)
RNA: B1 RNA with U25G, G27C, G28C, C30U, C31G
DNA 1: CAATCTGAATTCCGGTCTCCC
DNA 2: TGGTGGCTACGACGGGATT
B13: GACUGGA (DNA:RNA)
RNA: GGGAGACCGGAAUUCAGAUUGUCCGACUGGAUUAAAUCCCGUCGUAGCCACCA
DNA 1: CAATCTGAATTCCGGTCTCCC
DNA 2: TGGTGGCTACGACGGGATT
B14: AUGUUUG (DNA:RNA)
RNA: B1 RNA with U25A, G28U, C30U, C31G
DNA 1: CAATCTGAATTCCGGTCTCCC
DNA 2: TGGTGGCTACGACGGGATT
B15: AUCAGUG (DNA:RNA)
RNA: B13 RNA with G25A, A26U, U28A, G30U, A31G
DNA 1: CAATCTGAATTCCGGTCTCCC
DNA 2: TGGTGGCTACGACGGGATT
B16: AGUUGGA (DNA:RNA)
RNA: B13 RNA with G25A, A26G, C27U
DNA 1: CAATCTGAATTCCGGTCTCCC
DNA 2: TGGTGGCTACGACGGGATT
B17: ACGCCGG (DNA:RNA)
RNA: B13 RNA with G25A, A26C, C27G, U28C, G29C, A31G
DNA 1: CAATCTGAATTCCGGTCTCCC
DNA 2: TGGTGGCTACGACGGGATT
B18: GAGGGUG (DNA:RNA)
RNA: B13 RNA with C27G, U28G, G30U, A31G
DNA 1: CAATCTGAATTCCGGTCTCCC
DNA 2: TGGTGGCTACGACGGGATT
B19: UGUUCUC (DNA:RNA)
RNA: B1 RNA with U26G, G27U, G28U, U29C, C30U
DNA 1: CAATCTGAATTCCGGTCTCCC
DNA 2: TGGTGGCTACGACGGGATT
B20: AGAUUUA (DNA:RNA)
RNA: B13 RNA with G25A, A26G, C27A, G29U, G30U
DNA 1: CAATCTGAATTCCGGTCTCCC
DNA 2: TGGTGGCTACGACGGGATT
B21: GCGCCAC (DNA:RNA)
RNA: B1 RNA with U25G, U26C, G28C, U29C, C30A
DNA 1: CAATCTGAATTCCGGTCTCCC
DNA 2: TGGTGGCTACGACGGGATT
B22: GUGGUGG (DNA:RNA)
RNA: B1 RNA with U25G, C30G, C31G
DNA 1: CAATCTGAATTCCGGTCTCCC
DNA 2: TGGTGGCTACGACGGGATT
B23: GUGGUUG (DNA:RNA)
RNA: B1 RNA with U25G, C30U, C31G
DNA 1: CAATCTGAATTCCGGTCTCCC
DNA 2: TGGTGGCTACGACGGGATT
B24: GUCGUGG (DNA:RNA)
RNA: B13 RNA with A26U, U28G, G29U, A31G
DNA 1: CAATCTGAATTCCGGTCTCCC
DNA 2: TGGTGGCTACGACGGGATT
B25: UGGGGGA (DNA:RNA)
RNA: B13 RNA with G25U, A26G, C27G, U28G
DNA 1: CAATCTGAATTCCGGTCTCCC
DNA 2: TGGTGGCTACGACGGGATT
B26: CCCUGGA (DNA:RNA)
RNA: B13 RNA with G25C, A26C
DNA 1: CAATCTGAATTCCGGTCTCCC
DNA 2: TGGTGGCTACGACGGGATT
B27: UGGGAGA (DNA:RNA)
RNA: B1 RNA with U26G, U29A, C30G, C31A
DNA 1: CAATCTGAATTCCGGTCTCCC
DNA 2: TGGTGGCTACGACGGGATT
B28: CUGGAUG (DNA:RNA)
RNA: B1 RNA with U25C, U29A, C30U, C31G
DNA 1: CAATCTGAATTCCGGTCTCCC
DNA 2: TGGTGGCTACGACGGGATT
B29: UGGGAUG (DNA:RNA)
RNA: B1 RNA with U26G, U29A, C30U, C31G
DNA 1: CAATCTGAATTCCGGTCTCCC
DNA 2: TGGTGGCTACGACGGGATT
B30: CGGAUGU (DNA:RNA)
RNA: B1 RNA with U25C, U26G, G28A, C30G, C31U
DNA 1: CAATCTGAATTCCGGTCTCCC
DNA 2: TGGTGGCTACGACGGGATT
B31: UGCGCGA (DNA:RNA)
RNA: B13 RNA with G25U, A26G, U28G, G29C
DNA 1: CAATCTGAATTCCGGTCTCCC
DNA 2: TGGTGGCTACGACGGGATT
B32: UGCGAUG (DNA:RNA)
RNA: B1 RNA with U26G, G27C, U29A, C30U, C31G
DNA 1: CAATCTGAATTCCGGTCTCCC
DNA 2: TGGTGGCTACGACGGGATT
B33: CUGGAGA (DNA:RNA)
RNA: B1 RNA with U25C, U29A, C30G, C31A
DNA 1: CAATCTGAATTCCGGTCTCCC
DNA 2: TGGTGGCTACGACGGGATT
B34: UGCGAUC (DNA:RNA)
RNA: B1 RNA with U26G, G27C, U29A, C30U
DNA 1: CAATCTGAATTCCGGTCTCCC
DNA 2: TGGTGGCTACGACGGGATT
B35: UGGAUGU (DNA:RNA)
RNA: B1 RNA with U26G, G28A, C30G, C31U
DNA 1: CAATCTGAATTCCGGTCTCCC
DNA 2: TGGTGGCTACGACGGGATT
B36: UGGAUUU (DNA:RNA)
RNA: B1 RNA with U26G, G28A, C30U, C31U
DNA 1: CAATCTGAATTCCGGTCTCCC
DNA 2: TGGTGGCTACGACGGGATT

Where a chain is given by its changes, count along the chain named. Whole data set: some 16,000 sequences, median “ka relative to ugcaugu” near 0.0091, cut for the highest 2% near 0.032. This is one part of a sample in which the highest values are shown more often than they occur.

This assay concerns the target T1, RBFOX1 RRM (Homo sapiens, UniProt Q9NWB1 109-208).
T1 sequence: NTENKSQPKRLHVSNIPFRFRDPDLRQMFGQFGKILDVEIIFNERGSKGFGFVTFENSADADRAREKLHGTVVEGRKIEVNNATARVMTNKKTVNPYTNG
As to the kind of experiment: EMSA; HiTS-Eq, 1 nM pool, 10 min; buffer printed only for the single-RNA assays: 10 mM Tris pH 7.5, 150 mM NaCl, 3.4 mM EDTA, 0.001% NP-40, 30 C. To be noted: tags: His6 N-terminal (pET28a); label: 5' 32P. A digest of the protocol: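 These values rest on relative association constants, computed from read-count changes of each RNA species versus the control reaction and normalised to the cognate motif. Reads came from free RNA recovered by 8% native PAGE after purified RbFox RRM (wild type or mutant) at increasing concentrations was equilibrated for 10 min in 50 µL with 1 nM of a 5′-radiolabelled pool with 7 randomized nucleotides and DNA-annealed flanks.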
(In general: A gel shift assay detects complexes by their altered migration in electrophoresis.)
On to B1, for which the binding signal was 0.0262 KA relative to UGCAUGU.
Take B2: the binding signal was 0.0226 KA relative to UGCAUGU.
Take B3: the binding signal was 0.0169 KA relative to UGCAUGU.
Consider B4, for which the binding signal was 0.0132 KA relative to UGCAUGU.
With B5, the binding signal was 0.0163 KA relative to UGCAUGU.
Take B6: the binding signal is 0.0376 KA relative to UGCAUGU.
Take B7: the binding signal was 0.0364 KA relative to UGCAUGU.
Take B8: the binding signal was 0.0398 KA relative to UGCAUGU.
On to B9, for which the binding signal is 0.0248 KA relative to UGCAUGU.
As for B10, the binding signal is 0.0328 KA relative to UGCAUGU.
On to B11, for which the binding signal is 0.0183 KA relative to UGCAUGU.
Turning to B12, the binding signal is 0.0114 KA relative to UGCAUGU.
In the case of B13, the binding signal was 0.0138 KA relative to UGCAUGU.
B14: the binding signal was 0.0211 KA relative to UGCAUGU.
In the case of B15, the binding signal is 0.00865 KA relative to UGCAUGU.
As for B16, the binding signal was 0.00398 KA relative to UGCAUGU.
With B17, the binding signal was 0.00777 KA relative to UGCAUGU.
For B18, the binding signal was 0.0242 KA relative to UGCAUGU.
For B19, the binding signal was 0.0181 KA relative to UGCAUGU.
On to B20, for which the binding signal is 0.00707 KA relative to UGCAUGU.
The figure for B21 is 0.00734 KA relative to UGCAUGU.
As to B22, the binding signal was 0.0237 KA relative to UGCAUGU.
B23: the binding signal is 0.0321 KA relative to UGCAUGU.
As for B24, the binding signal was 0.0185 KA relative to UGCAUGU.
For the molecule B25, the binding signal was 0.0155 KA relative to UGCAUGU.
In the case of B26, the binding signal was 0.013 KA relative to UGCAUGU.
On to B27, for which the binding signal was 0.025 KA relative to UGCAUGU.
For B28, the binding signal was 0.0353 KA relative to UGCAUGU.
For B29, the binding signal was 0.0414 KA relative to UGCAUGU.
Under B30 stands 0.0261 KA relative to UGCAUGU.
B31: the binding signal is 0.0211 KA relative to UGCAUGU.
With B32, the binding signal is 0.0369 KA relative to UGCAUGU.
For B33, the binding signal was 0.0188 KA relative to UGCAUGU.
Take B34: the binding signal is 0.0166 KA relative to UGCAUGU.
Take B35: the binding signal was 0.0494 KA relative to UGCAUGU.
For B36, the binding signal was 0.0242 KA relative to UGCAUGU.

The values above are taken from article PMC9911399, “Two distinct binding modes provide the RNA-binding protein RbFox with extraordinary sequence specificity”.
